Reference: PubChem BioAssay (EPA / NIEHS)
Results filed as inconclusive are left out. Active and inactive are the calls of the source. The calls were made as follows, unless noted: active = hit-call score of the fitted dose curve at least 0.9, where 1 is the maximum; inconclusive = response in the unintended direction; inactive = score below 0.9.

Experiments:
[1] = ATG_EGR_CIS: Attagene CIS-FACTORIAL HepG2 Assay for human Early Growth Response 1 (EGR1) (AID 2282938; active = hit-call score of the fitted dose curve at least 0.9, where 1 is the maximum; inactive = score below 0.9); conditions: HepG2 Attagene CIS-FACTORIAL EGR reporter mRNA; actives raise or lower the signal
Outline: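 Endogenous TF activity in HepG2 liver cells was gauged through cis-promoter reporter constructs transiently transfected. After 24 h dosing, reporter mRNA was quantified by RT-PCR and capillary electrophoresis, and curves fitted in both directions versus DMSO.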

[2] = ATG_ISRE_CIS: Attagene CIS-FACTORIAL HepG2 Assay for human Interferon Regulatory Factor 1 (IRF1) binding to an Interferon-Stimulated Response Element (ISRE) (AID 2282948; active = hit-call score of the fitted dose curve at least 0.9, where 1 is the maximum; inactive = score below 0.9); conditions: HepG2 ISRE cis-reporter (Attagene), mRNA transcription readout; actives raise or lower the signal
Outline: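 Transiently transfected HepG2 cells carrying cis-element reporter units, dosed 24 hours. Reporter mRNA quantified by RT-PCR, fluorescent primer extension, HpaI digestion and capillary electrophoresis. Bidirectional fitting relative to DMSO.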

[3] = ATG_M_06_CIS: Attagene CIS-FACTORIAL HepG2 Assay for M06 Transcription Factor (Internal Marker) (AID 2282950; active = hit-call score of the fitted dose curve at least 0.9, where 1 is the maximum; inactive = score below 0.9); conditions: HepG2 Attagene CIS-FACTORIAL M06 internal marker reporter; actives raise or lower the signal
Outline: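 Read-out is fluorescence of labelled reporter cDNA fragments resolved by capillary electrophoresis after RT-PCR. Cells: HepG2 carrying transfected cis-promoter reporter units, treated 24 h. Gain or loss of signal fitted relative to DMSO.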

[4] = ATG_PBREM_CIS: Attagene CIS-FACTORIAL HepG2 Assay for human Phenobarbital-responsive Enhancer Module (PBREM) (AID 2282955; active = hit-call score of the fitted dose curve at least 0.9, where 1 is the maximum; inactive = score below 0.9); conditions: HepG2 PBREM cis-reporter, Attagene multiplexed transcription; actives raise or lower the signal
Outline: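 Fluorescence of labelled reporter cDNA fragments, resolved by capillary electrophoresis, gives mRNA induction in transfected HepG2 cells treated for 24 h; DMSO serves as negative control and baseline.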

[5] = molecular target: Hepatocyte nuclear factor 4-alpha (Homo sapiens) (UniProt P41235); experiment: ATG_HNF4a_TRANS: Attagene TRANS-FACTORIAL HepG2 Assay for human Hepatocyte Nuclear Factor 4 alpha (HNF4a) (AID 2282982); conditions: HepG2 HNF4a transactivation reporter, mRNA readout
Outline: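 Cells used were human HepG2, transiently carrying GAL4-UAS reporter units read out against exogenous NR-GAL4 chimeras. Reporter transcript levels after 24 h dosing were quantified by fluorescent RT-PCR and capillary electrophoresis.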

[6] = ATG_M_06_TRANS: Attagene TRANS-FACTORIAL HepG2 Assay for M06 Transcription Factor (Internal Marker) (AID 2282983); conditions: HepG2 Attagene TRANS M06 internal marker reporter
Outline: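 After a 24 h chemical treatment of transfected HepG2, RNA underwent DNase I treatment, reverse transcription and reporter-specific PCR; labelled, HpaI-digested products were sized by capillary electrophoresis. Signal increase relative to DMSO defined activity.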

[7] = molecular target: human Peroxisome Proliferator-activated Receptor delta (PPARd), PPARD (gene 5467) (UniProt Q03181); experiment: ATG_PPARd_TRANS: Attagene TRANS-FACTORIAL HepG2 Assay for human Peroxisome Proliferator-activated Receptor delta (PPARd) (AID 2283002)
Outline: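 Multiplexed trans-activation format: HepG2 liver cells expressing exogenous NR-Gal4 chimeras and GAL4-UAS reporters were exposed for 24 h. Reporter mRNA was detected by RT-PCR with capillary electrophoresis fluorescence; activity fitted as gain of signal relative to DMSO.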

[8] = molecular target: Nuclear receptor subfamily 1 group I member 2 (Homo sapiens) (UniProt O75469); experiment: ATG_PXR_TRANS: Attagene TRANS-FACTORIAL HepG2 Assay for human Pregnane X Receptor (PXR) (AID 2283008)
Outline: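 HepG2 cells transiently transfected with GAL4-UAS reporter units and PXR-Gal4 chimera, exposed 24 h. Reporter mRNA quantified by RT-PCR, fluorescent labelling, HpaI digestion and capillary electrophoresis; gain of signal vs DMSO.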

[9] = molecular target: human Thyroid Receptor alpha (THRa1), THRA (gene 7067) (UniProt P10827); experiment: ATG_THRa1_TRANS: Attagene TRANS-FACTORIAL HepG2 Assay for human Thyroid Receptor alpha (THRa1) (AID 2283014)
Outline: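 Transient HepG2 transfection, NR-Gal4 chimera driving GAL4-UAS reporters; 24 h compound exposure; total RNA, oligo(dT) RT, PCR, fluorescent primer extension, capillary electrophoresis. Upward direction vs DMSO control.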

[10] = TOX21_p53_BLA_p3_viability: Viability Assessment in the Tox21 HCT-116 p53 Agonism Beta-lactamase Assay, Phase 3 (AID 2283593);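 also: cells exposed to compound for 16 h before reading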
Outline: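 HCT-116 cells (4000/well) rested 5 h at 37C, then got DMSO compounds by pin tool (217-fold dilution) for 16 h at 37C, 5% CO2. After the bla read, CellTiter-Glo was added and luminescence read at 30 min, room temperature.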

[11] = molecular target: Cellular tumor antigen p53 (Homo sapiens) (UniProt P04637); experiment: TOX21_p53_BLA_p5_ratio: Tox21 HCT-116 p53 Agonism Beta-lactamase Assay, Ratio, Phase 5 (AID 2283599)
Outline: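 HCT-116 cells carrying a p53-inducible beta-lactamase reporter were seeded at 4000 cells/well and dosed after 5 h with compound in DMSO (217-fold dilution). After 16 h at 37C, CCF4-AM substrate was added for 2 h, and the 460/530 nm emission ratio was scored as gain-of-signal versus DMSO.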

[12] = TOX21_p53_BLA_p5_viability: Viability Assessment in the Tox21 HCT-116 p53 Agonism Beta-lactamase Assay, Phase 5 (AID 2283600)
Outline: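 Compounds, pinned from DMSO at 217-fold dilution, were left on the cells for 16 h. The viability endpoint was ATP content measured by CellTiter-Glo luminescence, where falling signal reflects cytotoxicity.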

[13] = ACEA_ER_AUC_viability: ACEA Biosciences xCELLigence Real-Time Cell Analysis on Estrogen Receptor Agonism for Viability (AID 2283782);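 also: continuous compound exposure with impedance area under curve over 80 h; hit means loss of impedance signal meaning reduced cell growth or viability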
Outline: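 T-47D human breast cells in phenol red-free RPMI1640 with 10% charcoal-stripped FBS were dosed with an 8-point 1:4 dilution series from 100 uM top final concentration, in duplicate. Impedance-based growth was followed for 80 h; AUC analysed versus DMSO.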

[14] = ATG_CMV_CIS: Attagene CIS-FACTORIAL HepG2 Assay for human CMV (Internal Marker) (AID 2282928; active = hit-call score of the fitted dose curve at least 0.9, where 1 is the maximum; inactive = score below 0.9;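 also: endpoint acts as a background internal control marker rather than a target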); conditions: HepG2 CMV promoter reporter, transcription factor profiling; actives raise or lower the signal
Outline: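 CMV internal-marker background readout in transiently transfected HepG2 cells bearing cis-regulated reporter units. Reporter mRNA is measured 24 h after dosing by RT-PCR and capillary electrophoresis, with bidirectional fitting against DMSO.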

[15] = ATG_AP_1_CIS: Attagene CIS-FACTORIAL HepG2 Assay for human Activator Protein 1 (AP-1) (AID 2282931; active = hit-call score of the fitted dose curve at least 0.9, where 1 is the maximum; inactive = score below 0.9); conditions: HepG2 Attagene cis-factorial AP-1 reporter mRNA; actives raise or lower the signal
Outline: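 Endogenous transcription-factor activity in human HepG2 liver cells is read through a cis-promoter reporter transcript, sampled 24 h after dosing. Detection uses RT-PCR with capillary electrophoresis; values come from bidirectional fitting relative to DMSO.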

[16] = ATG_TAL_CIS: Attagene CIS-FACTORIAL HepG2 Assay for human TAL Basal Promoter (AID 2282966; active = hit-call score of the fitted dose curve at least 0.9, where 1 is the maximum; inactive = score below 0.9;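 also: background control endpoint measuring basal TAL promoter reporter mRNA not a specific factor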); conditions: HepG2 Attagene cis-factorial TAL promoter reporter; actives raise or lower the signal
Outline: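 In this cell-based multiplex, HepG2 liver cells bearing cis-promoter reporter constructs are dosed for 24 hours. Total RNA is reverse-transcribed and amplified, labelled fragments are sized by capillary electrophoresis, and signal changes are fitted bidirectionally versus DMSO.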

[17] = ATG_M_19_TRANS: Attagene TRANS-FACTORIAL HepG2 Assay for M19 Transcription Factor (Internal Marker) (AID 2282974); conditions: HepG2 Attagene TRANS-FACTORIAL M19 internal marker reporter
Outline: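 Cells: human HepG2, transiently transfected with multiplexed reporter transcription units. Exposure: 24 h. Detection: RT-PCR of reporter mRNA with capillary electrophoresis. Analysis: gain-of-signal vs DMSO.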

[18] = ATG_NRF2_ARE_CIS: Attagene CIS-FACTORIAL HepG2 Assay for human Nuclear Factor Erythroid 2 Related Factor 2 (NFR2) response to Antioxidant Response Elements (ARE) (AID 2282992; active = hit-call score of the fitted dose curve at least 0.9, where 1 is the maximum; inactive = score below 0.9;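 as to AC50: reporter mRNA level measured by RT-PCR and capillary electrophoresis fluorescence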); conditions: HepG2 Attagene ARE/NRF2 reporter, transcription factor activity; actives raise or lower the signal
Outline: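 HepG2 cells transiently transfected with multiplexed cis-element reporter constructs, 24 h after chemical dosing; reporter mRNA quantified by RT-PCR, fluorescent primer extension, HpaI digestion and capillary electrophoresis. Bidirectional fit relative to DMSO.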

[19] = molecular target: Hepatocyte nuclear factor 6 (Homo sapiens) (UniProt Q9UBC0); experiment: ATG_HNF6_CIS: Attagene CIS-FACTORIAL HepG2 Assay for human Hepatocyte Nuclear Factor 6 (HNF6) (AID 2282952; active = hit-call score of the fitted dose curve at least 0.9, where 1 is the maximum; inactive = score below 0.9); conditions: HepG2 Attagene cis-factorial HNF6 reporter transcription; actives raise or lower the signal
Outline: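 Transiently transfected HepG2 cells expressing cis-regulated reporter transcription units were exposed to chemical for 24 h in a 24-well format. Reporter transcript abundance was determined by fluorescence capillary electrophoresis.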

[20] = molecular target: human Fibroblast Growth Factor Receptor 1 (FGFR1), FGFR1 (gene 2260) (UniProt P11362); experiment: NVS_ENZ_hFGFR1: NovaScreen (NVS) Enzymatic Assay for human Fibroblast Growth Factor Receptor 1 (FGFR1) (AID 2283159)
Outline: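 Cell-free recombinant kinase with fluorescent substrate, product separated by electrophoretic mobility shift; read 1 hour after dosing, loss of signal relative to DMSO. Initial screen in duplicate at 25 uM, actives followed in concentration series.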

Measured: AC50

Sequence of Nuclear receptor subfamily 1 group I member 2 (Homo sapiens) (O75469 whole entry, looked up, the tested form may be a part): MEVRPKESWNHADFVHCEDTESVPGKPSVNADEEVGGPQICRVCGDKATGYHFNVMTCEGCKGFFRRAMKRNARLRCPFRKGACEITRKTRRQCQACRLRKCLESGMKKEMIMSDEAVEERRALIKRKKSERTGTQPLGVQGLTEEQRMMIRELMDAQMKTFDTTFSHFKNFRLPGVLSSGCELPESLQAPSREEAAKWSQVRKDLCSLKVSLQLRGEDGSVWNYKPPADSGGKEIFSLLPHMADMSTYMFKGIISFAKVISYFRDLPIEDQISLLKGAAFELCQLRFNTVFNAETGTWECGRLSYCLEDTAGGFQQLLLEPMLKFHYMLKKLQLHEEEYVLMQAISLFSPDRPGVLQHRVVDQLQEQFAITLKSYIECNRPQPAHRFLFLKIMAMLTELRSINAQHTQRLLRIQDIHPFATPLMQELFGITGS
Sequence of Hepatocyte nuclear factor 6 (Homo sapiens) (Q9UBC0 whole entry, looked up): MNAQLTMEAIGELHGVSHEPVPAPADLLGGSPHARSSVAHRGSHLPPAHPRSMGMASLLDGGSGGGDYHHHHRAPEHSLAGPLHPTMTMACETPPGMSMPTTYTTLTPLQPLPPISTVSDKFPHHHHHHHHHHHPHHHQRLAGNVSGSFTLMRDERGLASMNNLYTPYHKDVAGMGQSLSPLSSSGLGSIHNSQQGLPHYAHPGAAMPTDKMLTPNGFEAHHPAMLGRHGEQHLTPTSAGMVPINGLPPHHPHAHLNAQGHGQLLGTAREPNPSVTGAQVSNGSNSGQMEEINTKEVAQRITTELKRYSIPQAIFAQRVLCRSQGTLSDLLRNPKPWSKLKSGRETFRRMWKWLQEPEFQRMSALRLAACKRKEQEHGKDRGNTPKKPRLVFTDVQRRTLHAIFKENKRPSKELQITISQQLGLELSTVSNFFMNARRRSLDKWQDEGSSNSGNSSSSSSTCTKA
Sequence of Cellular tumor antigen p53 (Homo sapiens) (P04637 whole entry, looked up): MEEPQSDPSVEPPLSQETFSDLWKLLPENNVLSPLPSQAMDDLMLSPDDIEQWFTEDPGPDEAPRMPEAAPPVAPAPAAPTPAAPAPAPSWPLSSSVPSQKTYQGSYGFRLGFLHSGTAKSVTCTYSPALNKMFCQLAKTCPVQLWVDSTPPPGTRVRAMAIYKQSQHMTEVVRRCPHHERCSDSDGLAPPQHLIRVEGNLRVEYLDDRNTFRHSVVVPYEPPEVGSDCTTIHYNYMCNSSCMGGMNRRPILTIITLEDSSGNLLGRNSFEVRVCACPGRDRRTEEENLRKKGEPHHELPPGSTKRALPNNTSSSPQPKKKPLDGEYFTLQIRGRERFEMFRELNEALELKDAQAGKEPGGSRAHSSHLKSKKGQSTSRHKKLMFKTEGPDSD
Sequence of human Thyroid Receptor alpha (THRa1), THRA (gene 7067) (P10827 whole entry, looked up, the tested form may be a part): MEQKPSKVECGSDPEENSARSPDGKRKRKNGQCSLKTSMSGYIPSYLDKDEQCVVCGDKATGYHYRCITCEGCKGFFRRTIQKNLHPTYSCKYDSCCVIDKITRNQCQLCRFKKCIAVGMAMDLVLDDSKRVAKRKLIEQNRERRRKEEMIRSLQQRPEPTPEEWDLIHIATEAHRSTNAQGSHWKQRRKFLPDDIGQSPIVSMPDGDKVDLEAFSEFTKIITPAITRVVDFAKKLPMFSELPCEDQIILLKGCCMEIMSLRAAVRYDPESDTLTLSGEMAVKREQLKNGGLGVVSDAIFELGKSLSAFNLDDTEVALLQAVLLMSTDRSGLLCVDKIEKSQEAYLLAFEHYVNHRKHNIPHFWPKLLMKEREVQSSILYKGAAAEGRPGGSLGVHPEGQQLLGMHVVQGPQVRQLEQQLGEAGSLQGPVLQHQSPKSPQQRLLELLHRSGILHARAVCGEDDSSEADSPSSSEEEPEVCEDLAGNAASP
Sequence of Hepatocyte nuclear factor 4-alpha (Homo sapiens) (P41235 whole entry, looked up, the tested form may be a part): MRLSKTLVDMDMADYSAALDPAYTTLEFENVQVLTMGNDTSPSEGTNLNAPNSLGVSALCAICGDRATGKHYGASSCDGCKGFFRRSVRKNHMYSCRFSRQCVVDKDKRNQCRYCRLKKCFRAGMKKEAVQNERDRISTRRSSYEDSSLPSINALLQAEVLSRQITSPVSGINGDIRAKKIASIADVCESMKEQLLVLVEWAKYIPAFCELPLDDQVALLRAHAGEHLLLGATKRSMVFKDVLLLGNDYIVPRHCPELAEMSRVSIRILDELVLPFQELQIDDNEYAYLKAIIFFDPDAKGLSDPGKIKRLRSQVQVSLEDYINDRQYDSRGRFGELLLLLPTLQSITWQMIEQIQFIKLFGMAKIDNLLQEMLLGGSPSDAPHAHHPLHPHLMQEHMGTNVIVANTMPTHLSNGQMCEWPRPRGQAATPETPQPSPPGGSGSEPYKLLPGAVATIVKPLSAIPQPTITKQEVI
Sequence of human Peroxisome Proliferator-activated Receptor delta (PPARd), PPARD (gene 5467) (Q03181 whole entry, looked up, the tested form may be a part): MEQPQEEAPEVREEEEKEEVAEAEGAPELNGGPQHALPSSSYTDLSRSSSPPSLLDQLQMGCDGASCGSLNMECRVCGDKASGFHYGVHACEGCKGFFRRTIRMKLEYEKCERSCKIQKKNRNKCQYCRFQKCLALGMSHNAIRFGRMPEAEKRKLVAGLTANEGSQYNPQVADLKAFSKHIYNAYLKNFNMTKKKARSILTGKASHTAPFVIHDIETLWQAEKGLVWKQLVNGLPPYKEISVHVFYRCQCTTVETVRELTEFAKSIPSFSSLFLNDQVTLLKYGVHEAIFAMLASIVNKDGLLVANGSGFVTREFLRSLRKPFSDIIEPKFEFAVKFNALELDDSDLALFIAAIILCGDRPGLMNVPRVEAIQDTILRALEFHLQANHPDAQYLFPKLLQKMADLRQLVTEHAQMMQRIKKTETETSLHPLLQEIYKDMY
Sequence of human Fibroblast Growth Factor Receptor 1 (FGFR1), FGFR1 (gene 2260) (P11362 whole entry, looked up): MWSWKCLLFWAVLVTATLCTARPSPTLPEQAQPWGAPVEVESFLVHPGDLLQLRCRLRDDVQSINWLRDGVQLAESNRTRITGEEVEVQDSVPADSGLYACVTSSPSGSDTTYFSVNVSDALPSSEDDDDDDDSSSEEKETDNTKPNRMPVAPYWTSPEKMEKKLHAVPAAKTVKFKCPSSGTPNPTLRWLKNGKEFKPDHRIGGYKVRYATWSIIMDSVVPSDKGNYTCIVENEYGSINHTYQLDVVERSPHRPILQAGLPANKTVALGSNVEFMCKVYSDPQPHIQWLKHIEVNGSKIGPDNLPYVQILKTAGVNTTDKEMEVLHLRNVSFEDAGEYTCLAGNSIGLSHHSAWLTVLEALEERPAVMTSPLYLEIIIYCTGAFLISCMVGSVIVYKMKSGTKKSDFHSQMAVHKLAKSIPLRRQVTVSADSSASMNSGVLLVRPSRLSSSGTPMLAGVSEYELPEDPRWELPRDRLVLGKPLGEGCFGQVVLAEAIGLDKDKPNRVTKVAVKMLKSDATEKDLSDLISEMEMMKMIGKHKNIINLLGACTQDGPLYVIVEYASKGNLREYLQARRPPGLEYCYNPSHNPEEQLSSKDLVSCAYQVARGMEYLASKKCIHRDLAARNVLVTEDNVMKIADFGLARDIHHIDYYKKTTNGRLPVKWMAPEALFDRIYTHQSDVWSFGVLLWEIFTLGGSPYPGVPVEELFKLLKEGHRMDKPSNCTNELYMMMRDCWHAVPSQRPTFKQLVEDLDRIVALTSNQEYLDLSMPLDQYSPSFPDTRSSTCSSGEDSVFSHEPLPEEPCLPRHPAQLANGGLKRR

C=CC(=O)OCCO
active: [1] 116 µM | [13] 46.4 µM
not listed: [14] | [15] | [16] | [17] | [18] | [19] | [20]
inactive: all other assays above

Clc1ccc(-c2ccccc2)cc1
active: [14] 139 µM | [15] 170 µM | [18] 149 µM
not listed: [1] | [9] | [10] | [11] | [12] | [19] | [20]
inactive: all other assays above

Cl/C=C\CCl
not listed: [2] | [3] | [10] | [11] | [12] | [14] | [16] | [20]
inactive: all other assays above

N#CCNCC#N
inactive: [14] | [1] | [2] | [19] | [4] | [16] | [17] | [6] | [7] | [13]

O=[N+]([O-])c1ccc(Cl)cc1
not listed: [2] | [4] | [6] | [7] | [8] | [9] | [16] | [19]
inactive: all other assays above

Cc1cc(C)c(C2=C(OC(=O)CC(C)(C)C)C3(CCCC3)OC2=O)c(C)c1
active: [2] 168 µM | [18] 160 µM
inactive: [14] | [3] | [19] | [4] | [17] | [5] | [6] | [8] | [13]

C=CCN(CC=C)C(=O)C(Cl)Cl
active: [18] 50.9 µM
not listed: [2] | [5] | [6] | [9] | [16] | [19] | [20]
inactive: all other assays above

CN(N=O)c1ccccc1
inactive: [1] | [3] | [19] | [4] | [5] | [6] | [18] | [8]

C[C@]12CC[C@H](O)C[C@H]1CC[C@@H]1[C@@H]2C[C@@H](O)[C@]2(C)[C@@H](C3=CC(=O)OC3)CC[C@]12O
inactive: [3] | [4] | [5] | [6] | [18] | [7] | [8] | [9]
active: [15] 3.46 µM | [1] 2.68 µM | [2] 13.8 µM | [19] 5.31 µM | [16] 60.9 µM | [13] 1.75 µM

O=[N+]([O-])C=Cc1ccccc1
active: [15] 57.7 µM | [1] 14.4 µM | [5] 47.5 µM | [8] 8.62 µM
not listed: [2] | [7] | [11] | [17] | [18] | [20]
inactive: all other assays above
